Experimental data taken from PubChem BioAssay.

system: not listed separately; assay: anti-His antibody binders, primary screen, artefact control for SMM control protein annotation, biochemical, small-molecule microarray, 635 nm fluorescence (AID 1128); conditions: anti-His Alexa647 antibody binding, higher = more signal;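 note: score merges feature fluorescence with signal-to-noise for each printed compound spot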

SMILES	composite z-score
COc1ccc(-c2cnnc(CCCn3ccnc3-c3ccccc3)n2)cc1	1.39
CCOC(=O)NN=C1C[C@@H](O)[C@@H](O)[C@@H]2[C@@H]3C(=O)N(c4ccc(F)cc4F)C(=O)[C@@H]3CC[C@H]12	0.142
C#CCCCON=C1C[C@@H](O)[C@@H](O)[C@@H]2[C@@H]3C(=O)N(CC)C(=O)[C@@H]3CC[C@H]12	1.93
C[C@H]1CC[C@@H](C(=O)O)N[C@@H]1c1ccc(C#Cc2ccccc2)cc1	1.53
COC(=O)[C@H](C)NC(=O)CCC1CC(OC(=O)NCc2cccc3ccccc23)CC2(CCCC(COC(=O)NCc3ccccc3)O2)O1 (some centres not stated)	0.432
CC(=O)OC[C@H]1O[C@H](CC=NOC[C@@H](O)[C@H]2O[C@@H]3OC(C)(C)O[C@@H]3[C@H]2O)C=C[C@@H]1OC(C)=O	0.638

system: Human papillomavirus type 1a E7 protein (residues 1-88); assay: HPV1a E7 small-molecule binders, primary screen, biochemical, small-molecule microarray, residues 1-88, 635 nm (AID 1129); conditions: small-molecule microarray binding, fluorescence 635 nm; higher = more signal

SMILES	composite z-score
COCC#Cc1ccc([C@@H]2N[C@H](C(=O)O)CC[C@H]2C)cc1	0.307
C#CCCCON=C1[C@H]2CCn3c(=O)n([C@@H](CC)c4ccccc4)c(=O)n3[C@H]2[C@H](O)[C@@H]2O[C@H]12	-0.256
O=C1CCCC=C1C(O)C1CCCCC1 (configuration not stated)	-0.568
C[C@@H](c1ccccc1)N1C(=O)[C@H]2[C@H]3[C@H](O)[C@H](O)CC(=NOC[C@@H](O)COCc4ccco4)[C@H]3CC[C@H]2C1=O	-1.09
CCOC(=O)[C@H](CC(C)C)NC(=O)CCC1CC(OC(=O)NCCc2ccc(F)cc2)CC2(CCCC(COC(=O)NCc3cccc4ccccc34)O2)O1 (some centres not stated)	0.982
COC(=O)[C@H](C)NC(=O)CCC1CC(OC(=O)NCCc2ccc(F)cc2)CC2(CCCC(COC(=O)NCCc3ccccc3OC)O2)O1 (some centres not stated)	1.12
CCOC(=O)CCN1C(=O)[C@H]2[C@H]3[C@H](O)[C@H](O)CC(=NOCC(C)C)[C@@H]3CC[C@H]2C1=O	-0.263
CC[C@@H](c1ccccc1)n1c(=O)n2n(c1=O)[C@H]1[C@H](O)[C@@H]3O[C@@H]3C(=NOCc3ccccc3)[C@H]1CC2	0.0875
COc1ccc(O[C@H]2C=C[C@@H](c3ccccc3)O[C@@H]2CON=C(C)CCN2CCCc3nc(C)c(C)cc32)cc1	0.957
COC(OC)[C@@H](C)[C@H](OC)[C@@H](C)[C@H](OC)c1ccccc1	0.104
CC(CCN1CCc2nc(-c3ccccc3)c(-c3ccccc3)cc2C1)=NO[C@@H](C)c1cc(-c2c(C)cc(C)cc2C)no1	-0.444
CO[C@H]1COC(=O)CCC[C@H](C)[C@H](OC)COC(=O)CC=C[C@@H]1C	-0.676
COC(=O)[C@H](CCSC)NC(=O)CC=C[C@@H](C)CO	0.127
C[C@H]1CC[C@@H](C(=O)O)N[C@@H]1c1cccc(N2CCCC2=O)c1	0.675
C#CCCCON=C1C[C@@H](O)[C@@H](O)[C@@H]2[C@@H]3C(=O)N([C@@H](C)c4ccccc4)C(=O)[C@@H]3CC[C@@H]12	-0.82
COC(=O)[C@H](C)NC(=O)CCC1CC(OC(=O)NCc2ccc3c(c2)OCO3)CC2(CCCC(COC(=O)NCc3ccccc3)O2)O1 (some centres not stated)	0.938
CCOC(=O)CCN1C(=O)[C@H]2[C@H]3[C@H](O)[C@H](O)CC(=NNC(=O)OCC)[C@H]3CC[C@H]2C1=O	-0.113
CC(C)(C)N1C(=O)[C@H]2[C@@H]3C(=CC[C@H]2C1=O)C(=O)[C@H]1O[C@H]1[C@H]3O	-0.137

SMILES	composite z-score
O=C1[C@H]2[C@H]3[C@H](O)[C@H](O)CC(=NO[C@@H]4O[C@H](CO)[C@@H](O)[C@H](O)[C@H]4O)[C@@H]3CC[C@H]2C(=O)N1C1CCCCC1	0.486
COc1ccc(COC(=O)NN=C2C[C@@H](O)[C@@H](O)[C@@H]3[C@@H]4C(=O)N([C@@H](C)c5ccccc5)C(=O)[C@@H]4CC[C@@H]23)cc1	0.661
COc1ccc(COC(=O)NN=C2C[C@@H](O)[C@@H](O)[C@@H]3[C@@H]4C(=O)N(Cc5ccccc5)C(=O)[C@@H]4CC[C@@H]23)cc1	0.343
CC(C)[C@@H](OCc1ccccc1)[C@H](C)C=NO[C@@H](C)c1cn([C@H](CO)Cc2ccccc2)nn1	-0.147
CCOC(=O)[C@H](Cc1ccccc1)NC(=O)CCC1CC(OC(=O)NCc2ccc3c(c2)OCO3)CC2(CCCC(COC(=O)NCCOc3ccccc3)O2)O1 (some centres not stated)	1.16
COC(=O)[C@H](C)NC(=O)CCC1CC(OC(=O)NCc2ccc3c(c2)OCO3)CC2(CCCC(COC(=O)NCCCN3CCCC3=O)O2)O1 (some centres not stated)	1.03
O=C(NN=C1C[C@@H](O)[C@@H](O)[C@@H]2[C@@H]3C(=O)N(Cc4ccc5c(c4)OCO5)C(=O)[C@@H]3CC[C@@H]12)OCc1ccccc1	0.0191
CCN1C(=O)[C@H]2[C@H]3[C@H](O)[C@H](O)CC(=NOCC[C@@H]4C=C[C@H](OC(C)=O)[C@@H](COC(C)=O)O4)[C@@H]3CC[C@H]2C1=O	0.311
COC(=O)[C@H](C)NC(=O)CCC1CC(OC(=O)NCc2ccc3c(c2)OCO3)CC2(CCCC(COC(=O)NCCC(C)C)O2)O1 (some centres not stated)	0.63
CO[C@H]1COC(=O)CC=C[C@H](C)[C@H](OC)COC(=O)[C@@H](C)NC(=O)CC=C[C@@H]1C	-1.08
O=C1C=C[C@@H](O)[C@@H]2[C@@H]3C(=O)N(Cc4ccccc4)C(=O)[C@@H]3CC[C@@H]12	0.673
CCOC(=O)[C@H](Cc1ccccc1)NC(=O)CCC1CC(OC(=O)NCc2ccc3c(c2)OCO3)CC2(CCCC(COC(=O)NCCc3ccc(Cl)cc3)O2)O1 (some centres not stated)	0.908
COc1ccc(-c2cnnc(CCCn3ccnc3-c3ccccc3)n2)cc1	0.538
CCOC(=O)NN=C1C[C@@H](O)[C@@H](O)[C@@H]2[C@@H]3C(=O)N(c4ccc(F)cc4F)C(=O)[C@@H]3CC[C@H]12	0.301
C#CCCCON=C1C[C@@H](O)[C@@H](O)[C@@H]2[C@@H]3C(=O)N(CC)C(=O)[C@@H]3CC[C@H]12	0.286
C[C@H]1CC[C@@H](C(=O)O)N[C@@H]1c1ccc(C#Cc2ccccc2)cc1	1.06
COC(=O)[C@H](C)NC(=O)CCC1CC(OC(=O)NCc2cccc3ccccc23)CC2(CCCC(COC(=O)NCc3ccccc3)O2)O1 (some centres not stated)	0.976
CC(=O)OC[C@H]1O[C@H](CC=NOC[C@@H](O)[C@H]2O[C@@H]3OC(C)(C)O[C@@H]3[C@H]2O)C=C[C@@H]1OC(C)=O	0.702
